# Measurements reported in PubChem BioAssay AID588740 (National Center for Advancing Translational Sciences (NCATS), 2011).
# Activity calls are given as the source filed them. The rule behind the calls is not given here.
# Experiment: PC3M Cytotoxicity Assay for Compounds that Inhibit the Perinuclear Compartment: SAR
# Conditions: PC3M-GFP viability, ATPLite luminescence, 24 h
# Text: The perinucleolar compartment (PNC) is a non-membrane-bound nuclear subdomain that is associated with but structurally distinct from the nucleolus. The PNC is a heritable trait, in which the number of PNCs per cell in daughter cells often mimics that of their mother cells. The PNC is heterogeneous in shape, is stable through interphase, disassembles during mitosis, and reassembles in early G1. The PNC is concentrated with newly synthesized RNA polymerase III (pol III) RNAs (MRP RNA, RNAse P H1 RNA, hY RNAs[hY1, 2, 5], Alu RNA, and SRP [7SL] RNA) and RNA binding proteins (nucleolin, PTB, CUG-BP, KSRP, Raver1, Raver2, and Rod). […] Extensive in vitro studies have shown that the PNC is unique to tumor cells and preferentially forms in tumor cells derived from solid tissues. Examination of cancer cell lines from various origins and malignant capacities has shown that PNC prevalence correlates with the malignancy of tumors and has the potential to be developed as a pan-cancer prognostic marker. […] Although the PNC is associated with a DNA locus and a handful of components have been identified, much remains to be investigated regarding the structure and function of the PNC and its mechanistic link to cancer. […]
# 1. […] Luminescencent signal was detected on a Viewlux CCD based imager (PerkinElmer) with a clear filter and a 30 second integration time. […]
row,Compound,AC50
1,N=c1c2c(-c3ccccc3)c(-c3ccccc3)n(Cc3ccccc3)c2ncn1C1CCC(O)CC1 (stereo unspecified),9.96 µM (active)
